Assay results published in PubChem BioAssay AID1159580 (chemical genetic matrix, 2015).
Where “and” joins values, the source holds several entries; their conditions need not be identical. Equal values may be shown once. Hit rate of the full screen: of about 5,500 compounds, about 2,000 (36%) were called active. Inconclusive results (about 18%) are left out. Cut-off read from the data, not from the text of the source: active = normalized growth mostly below about 0.91 (no sharp cut-off); inconclusive = no clear call, values can overlap the other calls; inactive = mostly above about 0.92. This is one part of the list.

Assay: chemical genetic growth profiling, strain panel (AID 1159580);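 note: tested at 20 µM; growth read once vehicle control cultures reached saturation at 30 °C; 1 = growth at the plate median or of vehicle wells; lower values mean less growth of the strain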
Conditions: S. cerevisiae deletion strains, growth OD

Measured: normalized growth

Cc1cc(C2CCCCC2)n(O)c(=O)c1
active: locus YAL013W, strain DEP1, active compounds read low 0.0568 | locus YAL021C, strain ccr4, active compounds read low 0.0678 | locus YAL026C, strain drs2, active compounds read low 0.0676 | locus YAL030W, strain snc1, active compounds read low 0.0625 | locus YBL061C, strain skt5, active compounds read low 0.0672 | locus YBR009C, strain hhf1, active compounds read low 0.0705 | locus YBR021W, strain FUR4, active compounds read low 0.0983 | locus YBR023C, strain chs3, active compounds read low 0.0704 | locus YBR171W, strain sec66, active compounds read low 0.0805 | locus YBR229C, strain ROT2, active compounds read low 0.0502 | locus YBR231C, strain swc5, active compounds read low 0.0693 | locus YBR279W, strain paf1, active compounds read low 0.0649 | locus YCL011C, strain gbp2, active compounds read low 0.0616 | locus YCL016C, strain dcc1, active compounds read low 0.0719 | locus YCL029C, strain bik1, active compounds read low 0.0632 | locus YCL061C, strain MRC1, active compounds read low 0.0677 | locus YCL069W, strain vba3, active compounds read low 0.0654 | locus YCR088W, strain abp1, active compounds read low 0.0632 | locus YDL005C, strain med2, active compounds read low 0.0889 | locus YDL035C, strain GPR1, active compounds read low 0.0542 | locus YDL040C, strain nat1, active compounds read low 0.0679 | locus YDL074C, strain BRE1, active compounds read low 0.0802 | locus YDL101C, strain DUN1, active compounds read low 0.0596 | locus YDL134C, strain PPH21, active compounds read low 0.0521 | locus YDL185W, strain tfp1, active compounds read low 0.058 | locus YDL192W, strain arf1, active compounds read low 0.0653 | locus YDR001C, strain nth1, active compounds read low 0.0631 | locus YDR069C, strain doa4, active compounds read low 0.0665 | locus YDR101C, strain arx1, active compounds read low 0.06 | locus YDR137W, strain rgp1, active compounds read low 0.0918 | locus YDR159W, strain sac3, active compounds read low 0.0928 | locus YDR162C, strain NBP2, active compounds read low 0.0474 | locus YDR195W, strain ref2 0.135 | locus YDR297W, strain sur2, active compounds read low 0.0662 | locus YDR318W, strain mcm21, active compounds read low 0.0655 | locus YDR334W, strain swr1, active compounds read low 0.0673 | locus YDR335W, strain msn5, active compounds read low 0.0634 | locus YDR388W, active compounds read low 0.0556 | locus YDR392W, strain spt3, active compounds read low 0.101 | locus YDR502C, strain sam2, active compounds read low 0.0664 | locus YEL003W, strain gim4, active compounds read low 0.0625 | locus YEL037C, strain rad23, active compounds read low 0.0622 | locus YEL061C, strain CIN8 (second series), active compounds read low 0.0671 | locus YEL061C, strain CIN8, active compounds read low 0.0514 | locus YER015W, strain faa2, active compounds read low 0.0656 | locus YER016W, strain bim1, active compounds read low 0.0682 | locus YER110C, active compounds read low 0.0812 | locus YER111C, strain swi4, active compounds read low 0.0758 | locus YER155C, strain BEM2 (second series), active compounds read low 0.0947 | locus YER155C, strain BEM2, active compounds read low 0.0718 | locus YER167W, strain BCK2, active compounds read low 0.0519 | locus YFR010W, strain ubp6, active compounds read low 0.0703 | locus YGL078C, strain dbp3, active compounds read low 0.0608 | locus YGL086W, strain mad1, active compounds read low 0.0597 | locus YGL167C, strain pmr1, active compounds read low 0.0798 | locus YGL173C, strain kem1, active compounds read low 0.0716 | locus YGL227W, strain vid30, active compounds read low 0.0707 | locus YGL240W, strain doc1, active compounds read low 0.0866 | locus YGL248W, strain PDE1, active compounds read low 0.0515 | locus YGL253W, strain hxk2, active compounds read low 0.058 | locus YGR078C, strain PAC10, active compounds read low 0.0546 | locus YGR135W, strain pre9, active compounds read low 0.065 | locus YGR252W, strain gcn5, active compounds read low 0.175 | locus YHR013C, strain ard1, active compounds read low 0.11 | locus YHR027C, strain rpn1, active compounds read low 0.0647 | locus YHR030C, strain SLT2, active compounds read low 0.0526 and 0.0937 | locus YHR079C, strain IRE1 (second series), active compounds read low 0.0583 | locus YHR079C, strain IRE1, active compounds read low 0.109 | locus YHR094C, strain hxt1, active compounds read low 0.0632 | locus YHR129C, strain ARP1, active compounds read low 0.0642 | locus YHR142W, strain chs7, active compounds read low 0.0791 | locus YHR200W, strain rpn10, active compounds read low 0.0659 | locus YIL066C, strain RNR3, active compounds read low 0.0522 | locus YIL073C, strain SPO22, active compounds read low 0.112 | locus YIL125W, strain kgd1, active compounds read low 0.0598 | locus YIR030C, strain dcg1, active compounds read low 0.0627 | locus YJL092W, strain hpr5, active compounds read low 0.063 | locus YJL095W, strain BCK1 (second series), active compounds read low 0.0609 | locus YJL095W, strain BCK1, active compounds read low 0.063 and 0.0938 | locus YJL115W, strain asf1, active compounds read low 0.0778 | locus YJL129C, strain trk1, active compounds read low 0.0912 | locus YJL134W, strain LCB3, active compounds read low 0.0539 | locus YJL154C, strain vps35, active compounds read low 0.0631 | locus YJL164C, strain tpk1, active compounds read low 0.0734 | locus YJL166W, strain qcr8, active compounds read low 0.0662 | locus YJL168C, strain set2, active compounds read low 0.0634 | locus YJL187C, strain SWE1 (second series), active compounds read low 0.053 | locus YJL187C, strain SWE1, active compounds read low 0.0672 | locus YJR043C, strain POL32, active compounds read low 0.068 | locus YJR066W, strain TOR1, active compounds read low 0.00216 | locus YJR075W, strain HOC1, active compounds read low 0.0627 | locus YKL009W, strain mrt4, active compounds read low 0.0702 | locus YKL068W, active compounds read low 0.0617 | locus YKL085W, strain MDH1 (second series), active compounds read low 0.0539 | locus YKL085W, strain MDH1, active compounds read low 0.0539 | locus YKL160W, strain elf1, active compounds read low 0.0716 | locus YKL190W, strain CNB1, active compounds read low 0.0484 | locus YKR001C, strain vps1, active compounds read low 0.0653 | locus YKR026C, strain gcn3, active compounds read low 0.0732 | locus YKR091W, strain srl3, active compounds read low 0.069 | locus YLL001W, strain dnm1, active compounds read low 0.0664 | locus YLL026W, active compounds read low 0.0595 | locus YLL041C, strain sdh2, active compounds read low 0.0627 | locus YLR027C, strain aat2, active compounds read low 0.0603 | locus YLR039C, strain RIC1, active compounds read low 0.0987 | locus YLR058C, strain SHM2, active compounds read low 0.0519 | locus YLR102C, strain apc9, active compounds read low 0.0656 | locus YLR113W, strain HOG1, active compounds read low 0.121 | locus YLR221C, strain rsa3, active compounds read low 0.0659 | locus YLR258W, strain gsy2, active compounds read low 0.0669 | locus YLR262C, strain YPT6 (second series), active compounds read low 0.0856 | locus YLR262C, strain YPT6, active compounds read low 0.115 | locus YLR268W, strain sec22, active compounds read low 0.0687 | locus YLR320W, strain mms22, active compounds read low 0.0895 | locus YLR330W, strain CHS5, active compounds read low 0.0525 | locus YLR342W, strain FKS1 (second series), active compounds read low 0.0737 | locus YLR342W, strain FKS1, active compounds read low 0.0735 | locus YLR357W, strain rsc2, active compounds read low 0.133 | locus YLR370C, strain arc18, active compounds read low 0.0637 | locus YLR371W, strain rom2, active compounds read low 0.0664 | locus YLR384C, strain iki3, active compounds read low 0.0637 | locus YLR418C, strain cdc73, active compounds read low 0.0958 | locus YML016C, strain PPZ1, active compounds read low 0.0483 | locus YML032C, strain rad52, active compounds read low 0.0723 | locus YML120C, strain ndi1, active compounds read low 0.0605 | locus YML124C, strain tub3, active compounds read low 0.0619 | locus YMR058W, strain fet3, active compounds read low 0.0627 | locus YMR078C, strain ctf18, active compounds read low 0.0787 | locus YMR125W, strain sto1, active compounds read low 0.0836 | locus YMR129W, active compounds read low 0.0601 | locus YMR205C, strain PFK2, active compounds read low 0.0903 | locus YMR223W, strain ubp8, active compounds read low 0.0675 | locus YMR231W, strain pep5, active compounds read low 0.0767 | locus YMR307W, strain GAS1, active compounds read low 0.146 | locus YNL067W, strain RPL9B, active compounds read low 0.0522 | locus YNL071W, strain lat1, active compounds read low 0.0645 | locus YNL183C, strain NPR1, active compounds read low 0.0014 | locus YNL209W, strain ssb2, active compounds read low 0.0627 | locus YNL233W, strain BNI4, active compounds read low 0.0583 | locus YNL248C, strain rpa49, active compounds read low 0.0814 | locus YNL250W, strain rad50, active compounds read low 0.0854 | locus YNL271C, strain bni1, active compounds read low 0.0657 | locus YNL298W, strain CLA4, active compounds read low 0.0613 | locus YNL307C, strain MCK1, active compounds read low 0.0688 | locus YNL322C, strain KRE1 (second series), active compounds read low 0.0705 | locus YNR049C, strain mso1, active compounds read low 0.0644 | locus YNR052C, strain pop2, active compounds read low 0.0622 | locus YOL147C, strain pex11, active compounds read low 0.0601 | locus YOR001W, strain rrp6, active compounds read low 0.0736 | locus YOR061W, strain CKA2, active compounds read low 0.0512 | locus YOR069W, strain VPS5, active compounds read low 0.0495 | locus YOR070C, strain gyp1, active compounds read low 0.0684 | locus YOR080W, strain dia2, active compounds read low 0.0706 | locus YOR083W, strain WHI5, active compounds read low 0.0687 | locus YOR106W, strain vam3, active compounds read low 0.065 | locus YOR136W, strain idh2, active compounds read low 0.0767 | locus YOR144C, strain elg1, active compounds read low 0.062 | locus YOR184W, strain ser1, active compounds read low 0.0708 | locus YOR231W, strain MKK1, active compounds read low 0.0947 | locus YOR265W, strain rbl2, active compounds read low 0.066 | locus YOR270C, strain vph1, active compounds read low 0.0971 | locus YOR290C, strain snf2, active compounds read low 0.0737 | locus YOR316C, strain cot1, active compounds read low 0.0627 | locus YPL051W, strain arl3, active compounds read low 0.0688 | locus YPL078C, strain atp4, active compounds read low 0.0715 | locus YPL106C, strain sse1, active compounds read low 0.116 | locus YPL240C, strain hsp82, active compounds read low 0.0653 | locus YPL256C, strain CLN2, active compounds read low 0.116 | locus YPR119W, strain clb2, active compounds read low 0.0705 | locus YPR141C, strain kar3, active compounds read low 0.0696 | locus YPR163C, strain tif3, active compounds read low 0.0728 | locus YPR167C, strain met16, active compounds read low 0.0671 | strain wtn01, active compounds read low 0.0665
